Assay results reported in PubChem BioAssay (NCI).
About 79,000 compounds went through this panel and 15% of them were active in at least one assay; those are over-represented in the sample as a whole. Rule as the data show it: active = growth inhibition above about 70%; inactive = the rest. Where a SMILES comes first, the peptide text is derived from it. The star is where a group is joined. Cbz = O=C(OCc1ccccc1)*

Assays:
[1] = NCI Yeast Anticancer Drug Screen. Data for the rad50 strain (AID 155);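 also: 0% = growth of vehicle-only cultures of the same strain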; details: S. cerevisiae rad50 strain growth inhibition; at 50.0 µM; active compounds read high
Outline: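 Readout: growth inhibition relative to vehicle-treated cultures. Compound exposure was carried out in a genetically defined yeast strain deficient in DNA damage repair.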

[2] = NCI Yeast Anticancer Drug Screen. Data for the mec2-1 strain (AID 157); details: S. cerevisiae mec2-1 strain, at 50.0 µM, active compounds read high
Outline: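 Each compound was tested on mec2-1 yeast, a strain altered in DNA damage repair or cell cycle control. Growth inhibition is reported relative to vehicle.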

[3] = NCI Yeast Anticancer Drug Screen. Data for the sgs1 mgt1 strain (AID 161);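 also: 0% = growth of cultures given vehicle only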; details: S. cerevisiae sgs1 mgt1 strain, at 50.0 µM, active compounds read high
Outline: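 Test agents were incubated with a DNA-repair-mutant yeast strain. Growth was then read and compared against vehicle-treated controls.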

[4] = NCI Yeast Anticancer Drug Screen. Data for the cln2 rad14 strain (AID 165);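 also: 0% = growth equal to vehicle treated cultures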; details: S. cerevisiae cln2 rad14 strain, at 50.0 µM, active compounds read high
Outline: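 Test compounds were added to cln2 rad14 yeast cultures; inhibition of growth was then determined by comparison with vehicle treatment.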

[5] = NCI Yeast Anticancer Drug Screen. Data for the bub3 strain (AID 167); details: S. cerevisiae bub3 mutant strain, at 50.0 µM, active compounds read high
Outline: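 Readout: yeast growth inhibition, expressed relative to vehicle-only wells. The test organism is a mutant strain from a panel with lesions in DNA repair or checkpoint genes.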

[6] = NCI Yeast Anticancer Drug Screen. Data for the mlh1 rad18 strain (AID 175); details: S. cerevisiae mlh1 rad18 strain growth inhibition; at 50.0 µM; active compounds read high
Outline: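 Inhibition values reflect reduced growth of mutant yeast versus vehicle-treated controls following compound exposure; the mutations affect DNA damage repair.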

Measured: growth inhibition

IC1CCC2OC1CCC2I (stereo not given)
inactive: [1] 2.8% | [2] 1.75% | [3] -3.85% | [4] -8.35% | [5] -5.05% | [6] 11.8%

COc1ccc(C(C#N)NNc2nc(C)cc(=O)[nH]2)cc1OC (stereo not given)
inactive: [1] -60.1% | [2] -47.5% | [3] -43.2% | [4] -19.6% | [5] -30.9% | [6] -47%

CSCCC(NC(=O)C(Cc1ccccc1)NC(=O)OCc1ccccc1)C(=O)O (stereo not drawn) (Cbz-Phe-Met-OH; configuration not given here)
inactive: [1] 5.1% | [2] -13.2% | [3] -1% | [4] -40.4% | [5] -4.95% | [6] 4.85%

CCCNC1=C(C(=O)OCC)C(=O)CO1
inactive: [1] -12.4% | [2] -20.7% | [3] 3.55% | [4] 15.6% | [5] -2.4% | [6] 0.1%

CCC(=O)NC(OCC1(CC)COC1)(C(F)(F)F)C(F)(F)F
inactive: [1] -8.6% | [2] -10.8% | [3] -37.1% | [4] 2.75% | [5] -11.5% | [6] -13.2%

Cc1[nH]c(=O)[nH]c(=O)c1C(=O)N(CCO)Cc1ccccc1
inactive: [1] -39.5% | [2] -21.4% | [3] -24.9% | [4] 7.7% | [5] 11.7% | [6] -15.9%

CC(=O)O/N=C1\C=Cc2c(no[n+]2[O-])C1=O
inactive: [1] -8.9% | [2] -20.3% | [3] -0.7% | [4] 12.1% | [5] -12.5% | [6] -5.35%

Cn1c(=O)[nH]c2c(c1=O)CCCS2
inactive: [1] 3.75% | [2] 6.4% | [3] 20.4% | [4] 0.65% | [5] -19.6% | [6] -10.1%

Nc1nc(Cl)nc(Nc2ccc(-c3cc4ccc(-c5ncc[nH]5)cc4[nH]3)cc2)n1
inactive: [1] 15.5% | [2] 45.5% | [3] 45.4% | [4] 31.7% | [5] -3.6% | [6] 62.6%

CN(C)CCC1(C#N)CCCCC1
inactive: [1] 5.3% | [2] 23.3% | [3] 10.4% | [4] -19.3% | [5] 12.4% | [6] 1.65%

C/C(CC(=O)Nc1ccc(C)c(C)c1)=N\N(c1ccccc1)c1ccccc1
inactive: [1] -16.6% | [2] -13.8% | [3] -27% | [4] -3.4% | [5] -17.6% | [6] -20.5%

O=C(N/N=C/c1cccc(F)c1)c1ccncc1
inactive: [1] 8.4% | [2] 1% | [3] -2.05% | [4] -23.9% | [5] -0.35% | [6] 8.35%

Cc1ccc(S(=O)(=O)N(Cc2cccc([N+](=O)[O-])c2)c2ccc(C(=O)O)cc2)cc1
inactive: [1] 8.45% | [2] 4.55% | [3] 0.8% | [4] -12.7% | [5] 5.95% | [6] 21.1%

CSc1n[n+]2c(s1)SCCC2
inactive: [1] -19.8% | [2] -27.2% | [3] 0.05% | [4] 5.45% | [5] -8.7% | [6] 0.05%

CC1(C)COC(c2ccc(C(F)(F)F)cc2C(O)c2ccc3ccccc3c2)=N1 (stereo not given)
inactive: [1] 11.8% | [2] -2.15% | [3] 3.8% | [4] 10.3% | [5] -3.3% | [6] 10.3%

Cc1nc2c(N3CCCCC3)ncnc2o1
inactive: [1] 7.3% | [2] -0.85% | [3] -6.15% | [4] -28.7% | [5] -13.8% | [6] 4.05%

C/C=C\c1ccc2oc(-c3ccc4c(c3)OCO4)c(C)c2c1
inactive: [1] 3.2% | [2] 9.9% | [3] 6.15% | [4] -57.8% | [5] -4.6% | [6] -11.3%

Cc1cccc(C)c1Nc1cc(=O)[nH]c(=O)[nH]1
inactive: [1] -2.6% | [2] -2.75% | [3] 3.4% | [4] -33.2% | [5] -11.6% | [6] -12.2%

Nc1ccc(C(=O)OCCN2CCN(CCOC(=O)c3ccc(N)cc3)CC2)cc1
inactive: [1] 28.9% | [2] 13.4% | [3] 12.6% | [4] 16.2% | [5] 1.6% | [6] 28.4%

C[N+]1(C)CCC(c2ccccc2)(c2ccccc2)C(O)C1 (stereo not given)
inactive: [1] -8.85% | [2] 40.7% | [3] 0% | [4] -0.2% | [5] -8.5% | [6] 1.5%

Cc1ccc(S(=O)(=O)CCOC(=O)Nc2ccccc2)cc1
inactive: [1] 2.5% | [2] 12.6% | [3] 1.7% | [4] -12.4% | [5] -14.6% | [6] 11.5%

COc1cccc2cc[nH]c12
inactive: [1] 0.2% | [2] 11.2% | [3] -9.2% | [4] 10.8% | [5] 7.7% | [6] 8.6%

CC1CC(N2CSC(=S)N(C3CC(C)CC(C)(C)C3)C2)CC(C)(C)C1 (stereo not given)
inactive: [1] -17.2% | [2] -16.2% | [3] -4.55% | [4] 9.5% | [5] 3.9% | [6] -0.4%

CC1CCC(C(C)C)/C(=N\O)C1 (stereo not given)
inactive: [1] 4.8% | [2] -19.4% | [3] -11.9% | [4] -7.7% | [5] -6.4% | [6] 2.05%

COc1cc2c(c(OC)c1OC)C(=O)[C@@H](O)[C@H]2N
inactive: [1] -10.4% | [2] -31.9% | [3] -13% | [4] -25.5% | [5] -23.8% | [6] -41.5%

CCC(C(=O)O)C(=O)O.[NH-]CC1CCCC[N-]1.[Pt+2]
inactive: [1] 7.7% | [2] -3.6% | [3] 2.55% | [4] 7.95% | [5] -39.5% | [6] -34.7%

OCC(O)C(O)C(O)C(SCc1ccccc1)SCc1ccccc1 (stereo not given)
inactive: [1] 3.9% | [2] -7.85% | [3] -20.4% | [4] -4.8% | [5] -6.2% | [6] -12.6%

COC(=O)c1cc(C(=O)OC)c(CC(=O)C(=O)Nc2c(C(C)C)cccc2C(C)C)nc1CC(=O)C(=O)Nc1c(C(C)C)cccc1C(C)C
inactive: [1] -18.8% | [2] -22.9% | [3] -11.7% | [4] 1.75% | [5] -13.1% | [6] -6.85%

O=CNCO
inactive: [1] 19.6% | [2] 14.2% | [3] 22.6% | [4] 18.9% | [5] 8.5% | [6] 19.1%

Cl/C(=C\c1ccccc1)c1ccccc1
inactive: [1] 20.4% | [2] -6.55% | [3] -5.7% | [4] -42.5% | [5] 7.7% | [6] -6.55%

O=C(OCc1ccccc1CN1CCCC1)c1cccc(Cl)c1
inactive: [1] 2.8% | [2] -3.75% | [3] -8.1% | [4] -7.2% | [5] 8.35% | [6] 2.65%

Cc1ccc(C(C)C)cc1NC(=O)NCCCl
inactive: [1] -9.8% | [2] 10.6% | [3] 2.8% | [4] -33.3% | [5] -9.6% | [6] -6.4%

CC(=O)c1cc2c(cc1C(C)C)C(C)(C)C(C)CC2(C)C (stereo not given)
inactive: [1] -19.6% | [2] -19.2% | [3] 13.8% | [4] 29.4% | [5] -41.9% | [6] 17.4%

C#CCCOC1(OC)N=NC(C)(C)O1 (stereo not given)
inactive: [1] 1.05% | [2] 0.9% | [3] -6.95% | [4] 12.3% | [5] -2.65% | [6] -24.6%

CCOC(=O)c1c(OC)c(-c2ccccc2)c(=O)n2c3ccccc3n(C)c12
inactive: [1] 18.2% | [2] 9.05% | [3] -0.2% | [4] -4.1% | [5] -1.1% | [6] 9.9%

Cc1cc(=O)oc2c(C)c3oc4c(c3cc12)CN(C)CC4
inactive: [1] 26.9% | [2] 10.9% | [3] 25.4% | [4] 20% | [5] 13.9% | [6] 25.8%

O=C1NC(=O)C(c2ccsc2)(c2cccs2)N1 (stereo not given)
inactive: [1] 20.9% | [2] -9.3% | [3] 1% | [4] 14.3% | [5] 5.05% | [6] -1.65%

CC(=O)OCN(C)N=Nc1ccc(C(C)=O)cc1
inactive: [1] -4.6% | [2] -11.3% | [3] -27.8% | [4] -22.7% | [5] 20.9% | [6] 5.45%

COc1ccc2c(c1)c1ccc3c(c1n2C)C(=O)C=CC3=O
inactive: [1] 8.4% | [2] -1.6% | [3] 43% | [4] 11% | [5] 4.8% | [6] 15.7%

C[n+]1ccsn1
inactive: [1] -0.7% | [2] 3.05% | [3] -4.7% | [4] 37% | [5] -19.4% | [6] -10.4%
